# Assay results: the supplement of paper PMC13380429
# Unmarked numbers belong to inactive results.
# Test system: Vero E6 infected with SARS-CoV-2
# Assay: inhibition of SARS-CoV-2 cytopathic effect; higher = more antiviral protection, active = above 15
# Details: 48 h
Compound,inhibition of SARS-CoV-2 cytopathic effect (1 nM),inhibition of SARS-CoV-2 cytopathic effect (8.33 nM),inhibition of SARS-CoV-2 cytopathic effect (100 nM),inhibition of SARS-CoV-2 cytopathic effect (833.33 nM),inhibition of SARS-CoV-2 cytopathic effect (10000 nM)
Nc1nc(NC[C@H]2CC[C@H](CNS(=O)(=O)c3cccc4ccccc34)CC2)nc2ccccc12,-0.54%,-0.03%,0.19%,-0.88%,29.5% (active)
CC(=O)Nc1ncc([N+](=O)[O-])s1 [nithiamide],-2.44%,-2.01%,-13.5%,-2.95%,-1.53%
CSc1ccccc1OCC(O)CNC(C)C (stereo not given) [tiprenolol],-1.52%,2.58%,-1.94%,0.37%,3.9%
Cc1[nH]c(=O)c(C#N)cc1-c1ccc2nccn2c1 [olprinone],-2.15%,1.36%,0.52%,0.56%,-0.84%
Nc1[nH]cnc2ncnc1-2 [adenine],1.26%,0.3%,3.06%,6.45%,3.2%
CNCCCOc1cc(F)c(-c2c(Cl)nc3ncnn3c2N[C@@H](C)C(F)(F)F)c(F)c1 [cevipabulin],1.36%,1.13%,2.89%,6.1%,-0.76%
COc1cc(OC)cc(-c2ccc3c(-c4ccc(F)cc4)n[nH]c3n2)c1,12%,-1.07%,2.95%,1.46%,-0.11%
O=C(O)CCNc1cc(N2CCc3ccccc3CC2)nc(-c2ccccn2)n1,-2.6%,1.21%,0.26%,-1.21%,0.82%
O=C(O)/C=C/c1ccc(O)c(O)c1 [caffeic-acid],2.05%,-0.05%,0.87%,-0.22%,-4.36%
c1cnc2cc3c(cc2n1)[C@@H]1CNC[C@H]3C1 [varenicline],1.15%,1.67%,-1.63%,-1.66%,3.97%
CCc1nc(C)ccc1O [emoxipin],1.2%,3.95%,1.53%,0.68%,1.33%
CC[N+](CC)(CC)CCC(O)(c1ccccc1)C1CCCCC1 (stereo not given) [tridihexethyl],-1.22%,-1.31%,-0.23%,-1.37%,-1.87%
N[C@@H](C(=O)N[C@@H]1C(=O)N2C(C(=O)O)=C(Cl)CC[C@H]12)c1ccccc1 [loracarbef],7.18%,4.02%,2.95%,1.17%,5.45%
COc1cccc(C=NCCN=Cc2cccc(OC)c2[O-])c1[O-].[Cl-].[Mn+3],2.33%,1.86%,0.89%,1.11%,14.1%
O[C@H]1[C@H](O)[C@@H](O)CN2CC[C@H](O)[C@H]12 [castanospermine],0.15%,1.99%,1.25%,1.7%,2.28%
Cn1c(=O)cnn(CCCCN2CCN(c3ncccn3)CC2)c1=O,0.44%,-0.24%,1.14%,-0.77%,1.05%
Cc1cc(NC(=O)C(c2ccccc2)N2CCCc3ccccc32)no1 (stereo not given),0.33%,-0.92%,1.85%,0.35%,3.91%
N#Cc1c(N)nc(SCc2csc(-c3ccc(Cl)cc3)n2)c(C#N)c1-c1ccc(OCCO)cc1 [capadenoson],0.18%,-0.34%,-1.11%,-2.63%,-3.59%
CCC(=O)OCN1C(=O)C=CC1=O,-0.55%,0.83%,0.41%,1.73%,1.22%
NC(=O)C(c1ccccc1)(c1ccc(F)cc1)c1ccc(F)cc1 [senicapoc],-2.77%,-1.48%,-2.37%,0.14%,-0.54%

Compound,inhibition of SARS-CoV-2 cytopathic effect (1 nM),inhibition of SARS-CoV-2 cytopathic effect (8.33 nM),inhibition of SARS-CoV-2 cytopathic effect (100 nM),inhibition of SARS-CoV-2 cytopathic effect (833.33 nM),inhibition of SARS-CoV-2 cytopathic effect (10000 nM)
CC(C)C[C@H](NC(=O)N1CCCCCC1)C(=O)N[C@H](Cc1cn(C)c2ccccc12)C(=O)N[C@H](Cc1ccccn1)C(=O)O,-0.85%,2.47%,0.97%,-2.82%,2.44%
COc1ccc(CNC(=O)/C=C/c2ccc3[nH]cc(CCN(C)C)c3c2)cc1,2.58%,0.05%,1.04%,1.72%,2.86%
Cc1nc(N)sc1-c1ccnc(Nc2ccc(N3CCOCC3)cc2)n1,0.34%,0.72%,0.35%,2.13%,2.1%
Cc1c(Cl)c(C)[n+]([O-])c(Cl)c1-c1noc(-c2cc(O)c(O)c([N+](=O)[O-])c2)n1 [opicapone],2.55%,1.95%,0.21%,0.43%,-1.39%
O=C(Nc1ccc(Cl)cc1)Nc1ccc(Cl)c(Cl)c1 [triclocarban],-2.22%,-0.87%,0.35%,-1.44%,-0.6%
c1ccc(CCCN2CCN(CCOC(c3ccccc3)c3ccccc3)CC2)cc1,0.71%,0.97%,-0.18%,0.61%,-1.85%
CNC[C@@H]1CC[C@@H](N)[C@@H](O[C@H]2[C@H](O)[C@@H](O[C@H]3OC[C@](C)(O)[C@H](NC)[C@H]3O)[C@H](N)C[C@@H]2N)O1 [micronomicin],0.04%,1.42%,0.72%,3.66%,-0.03%
COc1cc2c(cc1OC)[C@@]13CCN4CC5=CCO[C@H]6CC(=O)N2[C@H]1[C@H]6[C@H]5C[C@H]43 [brucine],7.12%,1.25%,3.51%,2.71%,0.47%
Cc1cc(N2CCOCC2)cc2[nH]c(-c3c(NC[C@@H](O)c4cccc(Cl)c4)cc[nH]c3=O)nc12,-1.74%,-0.03%,-2.39%,-2.43%,-13.9%
O=C(O)[C@H](O)c1ccccc1 [mandelic-acid],-0.12%,3.41%,3.65%,2.65%,-2.37%
NC[C@H]1O[C@H](O[C@H]2[C@H](O[C@@H]3O[C@H](CO)[C@@H](O)[C@H]3O)[C@@H](O)[C@H](N)C[C@@H]2N)[C@H](N)[C@@H](O)[C@@H]1O [ribostamycin-sulfate],2.02%,-0.235%,-0.77%,-1.25%,-0.88%
CS(=O)(=O)Nc1ccc([N+](=O)[O-])cc1Oc1ccccc1 [nimesulide],0.43%,-0.72%,1.12%,2.18%,2.92%
Cc1nn(C)c2c1C(c1cccc(Cl)c1)=NCCN2 [zometapine],-1.8%,-1.16%,1.14%,-0.92%,-4.7%
CCS(=O)(=O)Nc1ccc2c(c1)/C(=C(/Nc1ccc(CN3CCCCC3)cc1)c1ccccc1)C(=O)N2 [hesperadin],1.74%,3.12%,0.27%,-9.14%,-10.5%
Nc1nc(O)c2nc(Br)n([C@@H]3O[C@@H]4COP(=O)(O)O[C@H]4[C@H]3O)c2n1 [8-bromo-cGMP],0.61%,2.94%,2.06%,1.94%,1.61%
C[C@H]1[C@H](C)CC[C@]2(C(=O)O)CC[C@]3(C)C(=CC[C@@H]4[C@@]5(C)C[C@@H](O)[C@H](O)[C@@](C)(CO)[C@@H]5CC[C@]43C)[C@H]12 [asiatic-acid],-2.75%,-0.62%,-0.32%,1.12%,-3.69%
O=C1NC(=O)C(c2ccccc2)(c2ccccc2)N1 [phenytoin],-2.48%,0.49%,-0.76%,-0.84%,0.37%
C[C@@H]1CC(=O)NN=C1c1ccc(NN=C(C#N)C#N)cc1 [levosimendan],-0.58%,0.74%,0.3%,1.84%,1.18%
CC1(C)C(=O)NC2=C1C(=O)C(=O)c1ccccc12,0.25%,-0.49%,-0.78%,1.58%,-10.5%
CNc1nc(NCc2ccc(NS(C)(=O)=O)cc2Cl)cc(-c2ccccn2)n1,-1.79%,-3%,0.48%,-2.53%,2.16%
